# Assay results from PMC5540273 (PLoS ONE, 2017).
# Tests used:
# Details in all cases: concentration: 1 μM, replicates: in singlicate; n = 1
# MTOR = tested on: MTOR
# MUSK = tested on: MUSK
# MYLK2 = tested on: MYLK2
# MYLK4 = tested on: MYLK4
# MYLK = tested on: MYLK
# MYO3A = tested on: MYO3A
# MYO3B = tested on: MYO3B
# NDR1 = tested on: T1, NDR1
# T1 construct: gene STK38
# NDR2 = tested on: NDR2
# NEK10 = tested on: NEK10
# NEK11 = tested on: NEK11
# NEK1 = tested on: NEK1
# NEK2 = tested on: NEK2
# NEK3 = tested on: NEK3
# NEK4 = tested on: NEK4
# NEK5 = tested on: NEK5
# NEK6 = tested on: NEK6
# NEK7 = tested on: NEK7
# NEK9 = tested on: NEK9
# NIK = tested on: T2, NIK
# T2 construct: gene MAP3K14
# 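Note: KINOMEscan kinase panel screen.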
SMILES,%Inh (MTOR),%Inh (MUSK),%Inh (MYLK2),%Inh (MYLK4),%Inh (MYLK),%Inh (MYO3A),%Inh (MYO3B),%Inh (NDR1),%Inh (NDR2),%Inh (NEK10),%Inh (NEK11),%Inh (NEK1),%Inh (NEK2),%Inh (NEK3),%Inh (NEK4),%Inh (NEK5),%Inh (NEK6),%Inh (NEK7),%Inh (NEK9),%Inh (NIK)
COc1cc(Nc2nccc(N3CCC(NC(=O)Nc4cccc(C(C)=O)c4)C3)n2)cc(OC)c1OC (centres unmarked) [GSK1379753],0%,18%,7%,1%,17%,6%,0%,8%,0%,20%,0%,58%,43%,41%,30%,100%,1%,45%,27%,5%
COc1ccc(CNC(=O)NC2CCN(c3ccnc(Nc4ccc(F)cc4)n3)CC2)cc1 [GSK1379788],18%,0%,0%,5%,5%,40%,0%,7%,16%,3%,2%,0%,0%,12%,0%,13%,0%,0%,0%,12%
CCn1c(-c2nonc2N)nc2c(C#CC(C)(C)O)nc(OC[C@H](N)c3ccccc3)cc21 [GSK943949],20%,0%,0%,0%,12%,0%,0%,34%,2%,34%,0%,0%,0%,3%,0%,0%,14%,0%,0%,72%
CC(C)(C)c1ccc2nccc(Nc3cccc(O)c3)c2c1 [GW856795],0%,0%,0%,0%,20%,6%,5%,0%,0%,0%,22%,0%,11%,13%,0%,0%,0%,0%,0%,9%
CC(C)c1nc(-c2cccc(NS(=O)(=O)c3c(F)cccc3F)c2F)c(-c2ccnc(Nc3ccc(N4CCOCC4)nc3)n2)s1 [GSK2008607],10%,10%,0%,0%,18%,78%,65%,62%,65%,0%,98.6%,82%,99.1%,1%,51%,26%,99.1%,92.9%,93.6%,0%
CSc1cccc2c(-c3ccncn3)c(-c3ccc(F)cc3)nn12 [GW514786],24%,7%,0%,0%,23%,13%,0%,13%,12%,2%,0%,0%,0%,0%,15%,7%,0%,0%,1%,14%
Nc1ncc(-c2cccnc2)c2scc(-c3ccc4c(c3)CCN4C(=O)Cc3ccccc3)c12 [GSK683281],0%,39%,32%,11%,33%,17%,6%,29%,0%,14%,44%,0%,70%,1%,17%,22%,8%,19%,28%,4%
COc1cc(Nc2nccc(-c3c(-c4cccc(NC(=O)c5c(F)cccc5F)c4)nn4ncccc34)n2)cc(OC)c1OC [GSK327238],8%,25%,10%,7%,9%,38%,40%,20%,0%,15%,0%,0%,92.7%,0%,12%,58%,17%,18%,41%,13%
O=C(Nc1cccc(-c2nn3ccccc3c2-c2ccnc(Nc3cccc(C(F)(F)F)c3)n2)c1)c1c(F)cccc1F [GSK292658],0%,10%,0%,0%,0%,0%,0%,0%,0%,0%,0%,0%,8%,0%,0%,0%,0%,4%,16%,0%
Cl.Cl.NCC(NC(=O)c1cc(-c2ccccc2)c(-c2ccnc3[nH]ccc23)s1)c1ccccc1 (centres unmarked) [GSK1321561],0%,13%,17%,94.9%,26%,14%,0%,24%,16%,25%,6%,0%,8%,0%,0%,6%,0%,0%,13%,17%
Cn1cc(-c2[nH]c3cc(NC(=O)[C@H](N)C4CCCCC4)cc4c3c2C=NNC4=O)cn1,17%,12%,47%,98.7%,24%,5%,0%,93.1%,75%,54%,89%,70%,21%,32%,0%,54%,2%,0%,11%,3%
c1ccc(Oc2ccc(Nc3ccnc4cc(-c5ccc(CNCCN6CCOCC6)o5)ccc34)cc2)nc1 [GW567145],23%,1%,0%,0%,0%,24%,0%,16%,40%,0%,45%,0%,0%,0%,0%,0%,0%,0%,13%,28%
NCCCC(NC(=O)c1cc(Br)c(-c2ccnc3[nH]ccc23)s1)c1ccccc1.O=C(O)C(F)(F)F.O=C(O)C(F)(F)F (centres unmarked) [GSK1287544],3%,8%,30%,99.6%,23%,0%,0%,95.7%,86%,20%,0%,74%,9%,0%,9%,88%,16%,0%,17%,16%
O=c1[nH]cc(-c2ccc(N3CCOCC3)cc2)c2sc(-c3cn[nH]c3)cc12 [GSK2276055],8%,0%,3%,48%,18%,53%,0%,30%,29%,0%,0%,19%,19%,16%,0%,0%,0%,39%,53%,17%
COc1cc2c(cc1OCCN1CCNCC1)ncc1c3ccc(C#N)cc3[nH]c21,19%,0%,68%,70%,47%,0%,0%,3%,0%,20%,7%,0%,41%,29%,100%,0%,15%,0%,0%,65%
Oc1cc(Nc2ccnc3cc(I)ccc23)ccc1F [GW552771],11%,5%,0%,1%,17%,0%,0%,0%,0%,9%,0%,0%,0%,1%,38%,0%,0%,0%,0%,0%
COCCOCCOc1cc2ncc3c4ccc(C#N)cc4[nH]c3c2cc1OC,0%,6%,54%,72%,33%,10%,0%,60%,0%,0%,0%,0%,53%,33%,0%,0%,0%,15%,7%,65%
FC(F)(F)c1ccc(/C=C/c2cncnc2Nc2ccc3[nH]c(Cc4ccccc4)nc3c2)cc1 [GW709199],28%,15%,2%,25%,15%,0%,30%,21%,0%,0%,9%,0%,0%,30%,0%,23%,13%,0%,2%,0%
COC(=O)Nc1nc2cc(Oc3ccc(NC(=O)Nc4cc(C(F)(F)F)ccc4F)cn3)ccc2[nH]1.Cl.Cl [GW681170],2%,99.4%,0%,0%,16%,21%,0%,20%,14%,7%,34%,0%,0%,0%,0%,0%,0%,0%,35%,26%
